LGR2 antag – inhibitors of bursicon-induced LGR2 CRE-luciferase signal, primary screen, cell-based, HEK293, CRE-luciferase reporter, bursicon stimulation. Drosophila bursicon receptor LGR2 (rickets). bursicon-stimulated, 4 h. inhibition, % at 9.99 µM. actives 0.35% (n = 380,000). AID 720647, 2013;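 active = drop in luminescence signal, shown as inhibition above about 50% in the replicate tests, limit read from the data, passing the limit was not always enough; inconclusive = probably only some replicates passing the limit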;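 note: agonist challenge used bursicon conditioned medium at about half maximal strength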
PGC1a acetyl inh – inhibitors of PGC1a acetylation signal, primary screen, cell-based, U2OS, AlphaScreen, inhibitor mode; AlphaScreen anti-acetyl-lysine; with virally co-expressed GCN5 acetyltransferase; inhibition, % at 15.6 µM; actives 0.17% (n = 350,000);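 active = every replicate shows inhibition of at least 40%; inconclusive = mean inhibition at least 40% but some replicate below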;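 note: 0% = neutral control wells and 100% = positive control wells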
MITF TRPM1 inh – inhibitors of MITF-dependent TRPM1 promoter reporter, primary screen, cell-based, SK-MEL-5, single point, luciferase; SK-MEL-5 TRPM1 promoter luciferase, 24 h; inhibition, % at 12.5 µM; actives 0.83% (n = 330,000); AID 488899, 2010;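 active = mean inhibition across replicates of 60% or more, whatever share of single replicates reaches that level; inconclusive = some that reach 60%, reason not given; inactive = mean inhibition across replicates below 60%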
LMP1 NFkB inh – EBV LMP1-driven NF-kappaB luciferase reporter inhibitors, primary screen, cell-based, luminescence, single point; LMP1-induced NF-kappaB luciferase reporter cells; inhibition, % at 12.5 µM; actives 0.69% (n = 350,000); AID 504558, 2011; in the data active = inhibition above about 41%; inconclusive = no clear call, values can overlap the other calls;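 note: 0% = neutral control wells and 100% = reference inhibitor control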
PAX8 inh HTS – inhibitors of PAX8-driven TPO luciferase reporter, primary screen, RMG-I cells, single concentration; SteadyGlo, 24 h; inhibition, % at 12.6 µM; actives 1.2% (n = 360,000);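 active = mean replicate inhibition at least 60% with every replicate also reaching 60%; inconclusive = only one of the two criteria is met; inactive = mean below 60% and not all replicates reaching 60%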;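 note: luciferase light reporting Pax8 driven TPO promoter activity; plate controls were median of neutral control wells for no effect and mitoxantrone controls for full effect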
EWS-Fli inh – EWS/Fli-driven NR0B1 reporter inhibitors, primary screen, A673 cells, NR0B1 luciferase, luminescence, MLPCN library; viability-normalised; inhibition, % at 12.6 µM; actives 0.67% (n = 350,000);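 active = mean inhibition of at least 50% after viability correction, with every replicate also passing that limit; inconclusive = mean reaches 50% but only one of two replicates passes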;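 note: firefly luciferase signal divided by Alamar Blue viability fluorescence both relative to DMSO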
Numbers without * were called inactive; u = inconclusive; x = not tested or not shown; ! = repeats disagree. Only some compounds are listed: those with a hit (about 2.2% of all), similar ones and a draw of the others.

SMILES	LGR2 antag	PGC1a acetyl inh	MITF TRPM1 inh	LMP1 NFkB inh	PAX8 inh HTS	EWS-Fli inh
Cc1cc(N)nc(=O)n1C1CC(O)C(CO)O1 (configuration not stated)	-8.2	x	15.2	86.7*	-10.6	-9.3
COc1cc(-c2noc(C)c2C#Cc2ccc(N)cc2)cc(OC)c1OC	-14.6	-21.5	20.2	3.8	75.5*	u
O=c1[nH]c(CN2CCN(c3ccccc3O)CC2)nc2scc(-c3ccccc3Cl)c12	11.7	4.8	11.8	8.2	22.1	14.9
C[C@@H]1CN([C@@H](C)CO)C(=O)c2cccc(NC(=O)C3CCOCC3)c2O[C@H]1CN(C)Cc1ccc(C(F)(F)F)cc1	-4.4	-6.6	x	x	1.5	-8.8
Cc1ccccc1S(=O)(=O)N1CC[C@@H]2[C@H]1c1cc(C#Cc3ccccc3)ccc1N[C@@H]2CO	9.1	-4.4	x	x	-6.2	10.6
C[C@@H]1CN([C@@H](C)CO)C(=O)Cc2cc(NC(=O)CCC(F)(F)F)ccc2O[C@H]1CN(C)C(=O)Nc1ccccc1	-1.6	1.7	x	x	-2.0	-2.8
COc1ccc(C2=Nc3ccccc3NC(=O)C2N(Cc2ccc(F)cc2)C(=O)c2ccco2)cc1 (configuration not stated)	-4.2	-10.3	x	x	16.3	-33.9
CO[C@@H](CN(C)S(=O)(=O)c1cn(C)cn1)[C@@H](C)CN(C(=O)Nc1ccc(F)cc1)[C@H](C)CO	-5.4	13.5	x	x	x	-15.6
COc1ccccc1S(=O)(=O)N(C)C[C@H]1Oc2cc(C#CCC3CCCC3)ccc2S(=O)(=O)N([C@H](C)CO)C[C@@H]1C	22.7	19.9	x	x	73.3*	-7.6
COc1ccccc1S(=O)(=O)N(C)C[C@@H]1Oc2cc(C#CCC(C)C)ccc2S(=O)(=O)N([C@H](C)CO)C[C@@H]1C	-6.1	-14.0	x	-7.6	27.4	17.3
O=S(=O)(Nc1cc(Sc2ncn[nH]2)c(O)c2ccccc12)c1ccccc1	97.0*	72.4*	40.5	1.2	110.6*	38.2
Cc1ccc(C(C)C)c(OCc2ccc(C(=O)N/N=C/c3cccc(O)c3O)cc2)c1	-81.7	x	82.7*	24.4	56.9	30.2
C[C@H]1CN([C@@H](C)CO)C(=O)Cc2cc(NC(=O)CCCN(C)C)ccc2O[C@H]1CN(C)S(=O)(=O)c1ccccc1	-22.4	1.0	x	x	-10.0	-2.9
CO[C@@H]1CN(C)C(=O)c2ccc(NC(=O)NC(C)C)cc2OC[C@H](C)N(C(=O)C2CCC2)C[C@H]1C	6.9	5.4	x	x	x	-2.6
COc1ccc(CNC(=O)N2[C@H]3CC[C@@H]2C=C(c2ccc(F)cc2OCc2ccccc2)C3)cc1OC	18.6	-10.5	x	u	26.4	-34.9
O=C(Cc1ccccn1)N[C@H]1CC[C@@H](CCn2cc(-c3ccccc3)nn2)O[C@H]1CO	12.3	0.1	x	x	6.8	6.2
COC(=O)C1=C(C)N(Cc2ccccc2)C(=NCc2cccc(C(F)(F)F)c2)N[C@H]1c1cccc(C(F)(F)F)c1	x	x	96.0*	11.6	x	x
O=C(N/N=C(/CC(=O)c1cccs1)C(F)(F)F)c1ccc(O)cc1	21.2	1.7	7.4	49.4*	x	x
O=C(N/N=C/c1ccc([N+](=O)[O-])o1)c1ccc2c(c1)OCO2	10.6	x	98.0*	-0.5	50.6	x
O=C(C=Cc1ccccn1)c1ccccc1	u	9.5	70.2*	12.8	x	12.8
C[C@@H]1CN([C@@H](C)CO)C(=O)c2cc(C#Cc3ccc(F)cc3)cnc2O[C@H]1CN(C)C(=O)Nc1ccc(F)cc1	-6.2	-7.8	x	x	x	9.3
Cn1cnc([N+](=O)[O-])c1S(=O)(=O)c1cccc(Cl)c1	2.2	x	18.2	-2.1	83.1*	23.1
CCCCC(=O)NC(c1ccc(Cl)cc1)c1ccc2cccnc2c1O (configuration not stated)	47.8	9.1	x	67.1*	73.4*	37.2
Cc1nc(-c2ccc(NC(=O)c3ccco3)cc2)cs1	92.6*	-0.6	73.4*	63.7*	87.5*	83.6*
COc1ccccc1NC(=S)N(Cc1ccc(C)cc1)Cc1ccccn1	22.0	0.0	-3.1	0.1	7.6	4.1
O=Cc1[nH]c2ccccc2c1N(C(=O)CCl)c1ccc([N+](=O)[O-])cc1	u	14.7	-3.4	-11.2	90.1*	17.8
Cc1ccc(S(=O)(=O)N(C)C[C@H]2OCc3cnnn3CCCC(=O)N([C@H](C)CO)C[C@H]2C)cc1	6.1	10.9	x	-14.7	u	6.5
